# Publication PMC7819943, “Rice protein-binding microarrays: a tool to detect cis-acting elements near promoter regions in rice”
# Over roughly 68,000 sequences, “fluorescence intensity (a.u.)” has its median near 9,100; the highest 2% begin near 16,000. For the sample, the highest values were picked, then their nearest neighbours and some sequences at random.
# Molecular target: OsWRKY34 (Oryza sativa, UniProt Q0JBA9 1-250)
# Experiment: protein-binding microarray (RPBM); PBS, 2% BSA, 51.3 ng/ul salmon testes DNA, 50 uM zinc acetate, 200 nM TF, 25 C, 1 h; high values mean tight binding
# Conditions: protein: recombinant; tags: N-terminal polyhistidine and DsRed monomer fusion (pET32a); label: CyDye5-dUTP incorporated in the synthesized complementary strand; 3' TTTTT single-stranded linker to array surface; dsDNA, one strand shown
# Procedure, shortened: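 Binding signal is reported as fluorescence intensity per feature (arbitrary units) from an Axon 4000B scanner. Incubation used 200 nM of each Ni–NTA-purified, N-terminally polyhistidine- and DsRed-fused transcription factor from E. coli BL21-CodonPlus on a double-stranded custom Agilent array for 1 h at 25 °C, with 50 µM zinc acetate in the buffer, followed by washing.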
# OsWRKY34, sequence (Q0JBA9 entry or part of it): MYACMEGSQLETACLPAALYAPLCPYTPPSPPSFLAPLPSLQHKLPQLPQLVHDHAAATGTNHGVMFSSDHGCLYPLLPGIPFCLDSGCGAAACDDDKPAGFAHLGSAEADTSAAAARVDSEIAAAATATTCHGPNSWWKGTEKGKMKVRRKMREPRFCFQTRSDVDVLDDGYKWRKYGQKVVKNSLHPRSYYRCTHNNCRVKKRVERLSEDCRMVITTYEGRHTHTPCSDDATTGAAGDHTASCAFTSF
row,Sequence,binding signal
1,CGCCGGTACGTTTTCCCCGCCGCCGCCTTTCCGGCCGGCCCGGAGTCACCTAGTGCAG,8950 fluorescence intensity (a.u.)
2,GTTTTTGTGCTTGGTGGTGGTGGTGGGTGATTTGCAGGGGCGGAGTCACCTAGTGCAG,31700 fluorescence intensity (a.u.)
3,TTTCTAGATGTCTACGCGTTATCAGCATGTTGATGTCTACCGGAGTCACCTAGTGCAG,8460 fluorescence intensity (a.u.)
4,AGACGTATTCCTGTATCCGCCTATCCGTATCTTGGTATCACGGAGTCACCTAGTGCAG,8300 fluorescence intensity (a.u.)
5,CGCCGCCGCTCCAGCTCCAGCCGCCCGTGCTCCCTCGCGGCGGAGTCACCTAGTGCAG,8200 fluorescence intensity (a.u.)
6,GTTCTTCTTCTTCTTCTTCTTTTTTTCGTCCAAGGCCACTCGGAGTCACCTAGTGCAG,8280 fluorescence intensity (a.u.)
7,TACTATTTTTTTCTATAACTATTTATGTCACATGTAAATACGGAGTCACCTAGTGCAG,8300 fluorescence intensity (a.u.)
8,CTTTTTTGGGTGATTTTTTTTCACTTGGGGTGGGTGATAACGGAGTCACCTAGTGCAG,21800 fluorescence intensity (a.u.)
9,GAGGAGAGGCGGGGTGAGACGGGACGGGAGGGTGGCGATGCGGAGTCACCTAGTGCAG,9530 fluorescence intensity (a.u.)
10,TGTAGCTTACTGCTTTGGTTTGGGCTGGTTGTGGATTGGACGGAGTCACCTAGTGCAG,11900 fluorescence intensity (a.u.)
11,CCTTAATGCTCGAGATATACTAATACTACTCCCTTTGTTTCGGAGTCACCTAGTGCAG,10400 fluorescence intensity (a.u.)
12,CGGTAGTGCGTTAGGTCTTCTCCAAGTCTCTTGGCTTTTACGGAGTCACCTAGTGCAG,11100 fluorescence intensity (a.u.)
13,GCGGCCGGCCGAGGGGTGGGAGCCGTCCGATCGCGGCGCGCGGAGTCACCTAGTGCAG,8550 fluorescence intensity (a.u.)
14,ATTGTTCATTTGTCGTTCCATTACATGTAACTTCACTTCACGGAGTCACCTAGTGCAG,17000 fluorescence intensity (a.u.)
15,TATGGTATTTGGGTTAAAGAACGAAAATCGAACTCGCTGTCGGAGTCACCTAGTGCAG,8160 fluorescence intensity (a.u.)
16,TCTCTCCATCCATCCCTGCTGCTTCTCCATCTCGCATCTGCGGAGTCACCTAGTGCAG,16700 fluorescence intensity (a.u.)
17,ATCCTAAAATGTTTGACACCATTGACTTTTTTAAAAATGTCGGAGTCACCTAGTGCAG,8790 fluorescence intensity (a.u.)
18,ATCAGCCTCATGCCCTTGTAGTCCATCGATCTGTCAGATCCGGAGTCACCTAGTGCAG,13300 fluorescence intensity (a.u.)
19,TTCTTCCCAGCCAGTGTTCCTAGTATCCATTCTCTCTCAACGGAGTCACCTAGTGCAG,9850 fluorescence intensity (a.u.)
20,ACGCGGCCGCCGAGCTGGACTCCTCATCCCCAGCTTCGCTCGGAGTCACCTAGTGCAG,8600 fluorescence intensity (a.u.)
21,TTTCGGCCCACATTCCTATCCGTTTTTGCTCGGGTGGGCTCGGAGTCACCTAGTGCAG,10900 fluorescence intensity (a.u.)
22,GGGGAGGCGGGTGGGGTTGAGGAGGTCGGTGGCCTCGGCGCGGAGTCACCTAGTGCAG,12300 fluorescence intensity (a.u.)
23,AGGAGGTGTAGTAGGGTAGTGTAGGAGGTGTAGTGGAGTACGGAGTCACCTAGTGCAG,8450 fluorescence intensity (a.u.)
24,AAGGTTGGCATGACAATTCTCACTACTTGGACTAACAGTTCGGAGTCACCTAGTGCAG,8310 fluorescence intensity (a.u.)

row,Sequence,binding signal
1,ATATATATATATATATATGTGTGTATATATATATATATATCGGAGTCACCTAGTGCAG,8920 fluorescence intensity (a.u.)
2,TCTCTGTCTCACTCTTCCTCTCTCTCACACGCACGGCGAGCGGAGTCACCTAGTGCAG,8380 fluorescence intensity (a.u.)
3,CAGGTGGACGGCGGTGGTGGTGGTGGTGGTGGCGGCGATGCGGAGTCACCTAGTGCAG,17000 fluorescence intensity (a.u.)
4,ATATATATATATATATATATAGACGTATTCCTGTATCCGCCGGAGTCACCTAGTGCAG,21000 fluorescence intensity (a.u.)
5,CCTCTTAACTCTTTCCCATTCCCAAATGCGCCACTGTCTCCGGAGTCACCTAGTGCAG,9190 fluorescence intensity (a.u.)
6,CGTTGACTTTTTTAAAAGTGTTTGACTGTTCGTCTTTTTTCGGAGTCACCTAGTGCAG,30500 fluorescence intensity (a.u.)
7,ACACCGTTGACTTTTTAGCACGTGTTTGACCGTTCACCTTCGGAGTCACCTAGTGCAG,26900 fluorescence intensity (a.u.)
8,CCCGCTGGTGCACTTCAACGCTACTCCTCTTCGCCGCCAACGGAGTCACCTAGTGCAG,9270 fluorescence intensity (a.u.)
9,GGATATCCGGTTTTGTGGTTGGGTGACGATTTTGTAATTCCGGAGTCACCTAGTGCAG,9010 fluorescence intensity (a.u.)
10,CTTCCCTAAATGTTTGACGCCGTTGACTTTTCTAAACATGCGGAGTCACCTAGTGCAG,18600 fluorescence intensity (a.u.)
11,TTTGGGGATTTCTTTCTTATTTTTCTTTCCCTTTTTTTCCCGGAGTCACCTAGTGCAG,10900 fluorescence intensity (a.u.)
12,CGCCTTCGCCTCCGGCCCCTTATATGGCGTGGCGGGGAGGCGGAGTCACCTAGTGCAG,8930 fluorescence intensity (a.u.)
13,TCCACGTTCACTTATCAGCCCCAACGTCTTAGCTTCCGATCGGAGTCACCTAGTGCAG,9260 fluorescence intensity (a.u.)
14,CTCTTGCTGTTTCCTTTGCTCTGTTTCCTCTGCCTGCGCCCGGAGTCACCTAGTGCAG,8760 fluorescence intensity (a.u.)
15,CGCATATATATCTCTCTTTGCATCTGTACTCATCGAATCTCGGAGTCACCTAGTGCAG,8640 fluorescence intensity (a.u.)
16,TTACAAGACTTAATTTCAAGGTCCGTCGATTGTCTCTCCACGGAGTCACCTAGTGCAG,8830 fluorescence intensity (a.u.)
17,GGTGGTGGTGGTGGTGCCGGAGCTGGGGAGAAGAGGAGGACGGAGTCACCTAGTGCAG,9350 fluorescence intensity (a.u.)
18,TCTGACACCTATCTCTCCTGGATTCTCCATGCTTTCTTTCCGGAGTCACCTAGTGCAG,10300 fluorescence intensity (a.u.)
19,CACACCATTTCCTTTTTCTTTAGAAAATATCACACTATCACGGAGTCACCTAGTGCAG,9060 fluorescence intensity (a.u.)
20,ACCCGTCTCTCTTTCTTTCTTTCTCTCTCTCCTGTGTTTTCGGAGTCACCTAGTGCAG,8600 fluorescence intensity (a.u.)
21,GCGGCTTCTTCTCGGGGTGGATTTGGTGGTGGTTTTTTTTCGGAGTCACCTAGTGCAG,21500 fluorescence intensity (a.u.)
22,TTTGTGGGGCTCTCTCTTTGATGCTTTCTTCTCTTTAGCTCGGAGTCACCTAGTGCAG,10000 fluorescence intensity (a.u.)
23,TTTGTGTAACCGATATGTGGGCCCCACATATTTTATTATTCGGAGTCACCTAGTGCAG,9030 fluorescence intensity (a.u.)
